# Shiga toxin inh – Shiga toxin inhibition; Vero cells, Shiga toxin protein synthesis inhibition reporter; hit rate 9.2% among 290,000; inhibition, % at 38.7 µM; in the data active means inhibition mostly above about 28%, no sharp cut-off; inactive means mostly below about 43%; further: 0% is about no effect
# Pf growth 48h – P. falciparum growth inhibition at 48 hours (one generation). P. falciparum luciferase growth in erythrocytes, 48 h. Potency, µM (titrated, usually from 28.7 µM), for the others: top-dose activity change, negative = inhibition, most hits filed as inhibitors. hit rate 5.9% among 310,000; further: potency means the concentration at half of the fitted maximal effect; on the % scale 0 is the no-effect control and ±100 the full control effect
#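 Luminescence readout; reporter = integrated firefly luciferase in P. falciparum. RBC culture at 2% hematocrit, 0.1% parasitemia final, 37 C/5% CO2; decreased signal taken as growth inhibition.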
# Pf growth 96h – P. falciparum growth inhibition at 96 hour, primary screen for plastid delayed-death inhibitors; hit rate 6.9% among 320,000; Potency, µM (titrated, usually from 28.7 µM), inactives show top-dose activity change, negative = inhibition, usual class: inhibitors; P. falciparum luciferase reporter growth, 96 h; further: potency means the concentration at half of the fitted maximal effect; on the % scale 0 is the no-effect control and ±100 the full control effect
#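 96 h incubation, 37 C, 5% CO2, of luciferase-reporter P. falciparum-infected RBCs (2% hematocrit, 0.05% parasitemia final) with test compounds; endpoint luminescence.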
# Cycloheximide cs – counter-screen for Shiga toxin inhibitors: cycloheximide protein synthesis inhibition; cell reporter, cycloheximide protein synthesis inhibition counterscreen; AID 2314; hit rate 12% among 300,000; max response, %; in the data active means max response mostly above about 13%, no sharp cut-off; inactive means mostly below about 14%; further: read at 38.3 µM for the half of the compounds with a filed dose; 0% is about no effect
# LmPK inhibitor – blocks Leishmania mexicana pyruvate kinase activity; Q27686; hit rate 0.37% among 290,000; purified LmPK, Kinase-Glo ATP luminescence, 1 h; Potency, µM (titrated, usually from 57.5 µM), inactives show at the top dose activity change, negative = inhibition, hits mostly inhibitors; AID 1721; further: potency means the concentration at half of the fitted maximal effect; on the % scale 0 is the no-effect control and ±100 the full control effect
# Target sequence (Q27686 whole entry, looked up): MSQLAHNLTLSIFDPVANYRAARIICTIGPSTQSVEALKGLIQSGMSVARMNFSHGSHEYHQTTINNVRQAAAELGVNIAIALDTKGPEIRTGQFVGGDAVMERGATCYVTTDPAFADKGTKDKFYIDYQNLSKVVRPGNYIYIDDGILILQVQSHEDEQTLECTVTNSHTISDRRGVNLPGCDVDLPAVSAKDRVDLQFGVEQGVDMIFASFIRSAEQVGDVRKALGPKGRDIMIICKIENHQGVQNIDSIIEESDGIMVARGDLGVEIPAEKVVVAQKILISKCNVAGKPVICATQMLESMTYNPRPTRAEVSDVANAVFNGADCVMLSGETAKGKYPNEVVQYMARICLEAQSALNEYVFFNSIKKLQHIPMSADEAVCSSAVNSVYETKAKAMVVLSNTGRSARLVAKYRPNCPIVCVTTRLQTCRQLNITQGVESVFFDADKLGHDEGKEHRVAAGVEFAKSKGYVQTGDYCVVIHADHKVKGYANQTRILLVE
#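 Purified LmPK (0.1 nM) converted ADP (0.1 mM) to ATP with PEP (0.5 mM) in imidazole buffer pH 7.2 with KCl and MgCl2, 1 h at room temperature. ATP was read by Kinase-Glo luminescence; data normalized to uninhibited and no-enzyme controls.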
# Active calls of the source: *; i = inactive; ? = inconclusive; nt = not tested or not shown; [ ] = dose if it differs, or a comment. Hits are enriched below; roughly 22% of the tested compounds scored in any of these assays. Unless noted, the call rests on the fitted dose curve; in most records, active means well fitted inhibition curve with a large enough effect; inconclusive means small, poorly fitted or top-dose-only effect, or another doubt; inactive means no such curve, though single readings can be large or run the other way.
SMILES,Shiga toxin inh,Pf growth 48h,Pf growth 96h,Cycloheximide cs,LmPK inhibitor
COc1ccccc1-c1cn[nH]c1-c1ccc(OCc2ccc([N+](=O)[O-])cc2)cc1O,-19,?,-13%,-2,6%
Cc1ccc(C(=O)OCc2nc3ccccc3s2)o1,nt,48%,101%,nt,nt
COc1cc2c(cc1OC)C(C)N(CC(=O)Nc1ccc(S(=O)(=O)N3CCCC3)cc1)CC2 (centres undefined),11,12µM*,?,-2,8%
Cc1cc(C)nc(NC(=O)c2ccc(OC(C)C)cc2)n1,32,nt,?,7,-8%
CCc1ccc(NC(=O)c2noc3c2CCc2ccccc2-3)cc1,27,nt,?,10,-9%
NS(=O)(=O)c1ccc(NC(=S)NC(=O)c2cccs2)cc1,28,-1%,12%,9,1%
Cc1ccn2cc(-c3cccc(S(=O)(=O)N4CCCC4)c3)nc2c1,98,9%,15%,19*,2%
CC(O)COc1ccc(/C(=N/O)c2ccccc2)cc1 (centres undefined),10,33%,-9%,1,1%
COc1ccc(CCNC(=O)Cc2cccc(C(F)(F)F)c2)cc1OC,-8,?,?,4,0%
CCc1ccc(Oc2cc(Cl)nc(N)n2)cc1,65*,43%,5%,50*,-4%
O=C(CSC(=S)N1CCCC1)c1ccccc1,67*,2%,17%,48*,-15%
COc1ccc(N2C(=O)CSC2c2cccs2)cc1 (centres undefined),-3,-4%,-16%,-3,2%
O=C(Nc1ccc(C(=O)O)cc1)Nc1ccc(F)cc1F,-4,34%,4%,-3,6%[11.5 µM]
CCN(CC(=O)Nc1c(F)cccc1F)C(=O)CCc1nc2sc3c(c2c(=O)[nH]1)CCCC3,nt,2%,?,nt,nt
CCCNC(=O)C(=O)N/N=C/c1ccc(OCc2ccccc2)cc1,-14,22%,-12%,-1,0%
O=C(N/N=C/c1ccc(O)cc1)c1cccc(N/N=C/c2ccc(O)cc2)c1,60*,262%,50%,37*,2%
CC1(C)Cc2cccc(OCC(O)CN3CCN(c4ccccn4)CC3)c2O1 (centres undefined),-5,12µM*,?,-3,-1%
O=C(NC(=S)N1CCN(c2ccccc2)CC1)c1ccccc1,2,10µM*,4.7µM*,8,-11%
COc1cc2c(cc1OC)/C(=C/C(=O)c1ccc(OC)c([N+](=O)[O-])c1)NCC2,19,0%,?,11*,7%
S=C(Nc1ccc(Cl)cc1)NC1CCN(Cc2ccccc2)CC1,-7,?,6.6µM*,-3,-3%
O=C(Cn1cc(S(=O)(=O)N2CCCC2)c(S(=O)(=O)N2CCCC2)c1)NCc1ccco1,-10,?,?,1,5%
COc1ccc(NC(=O)c2cc(-c3ccccc3)on2)cc1OC,nt,49%,-9%,7,11%
CCOC(=O)C1(C)C=C(Nc2ccc(NC(C)=O)cc2)C(=O)N1c1ccc(NC(C)=O)cc1 (centres undefined),-1,-2%,1%,-2,1%
O=C(NCCN1CCCCC1)Nc1ccc(Br)cc1,22,?,2%,3,-1%
COCc1ccc(CN2CCCC(C(=O)Nc3ccc(-c4cscn4)cc3)C2)o1 (centres undefined),10,?,30%,18,-2%
SMILES,Shiga toxin inh,Pf growth 48h,Pf growth 96h,Cycloheximide cs,LmPK inhibitor
Cc1c(-c2nc(-c3ccc(C(C)(C)C)cc3)no2)n(C)oc1=O,161*,-73%,-71%,60*,-1%
NC1CCN(c2nc3c(cc2F)c(=O)c(C(=O)O)cn3-c2ccc(F)cc2F)C1 (centres undefined),nt,3.8µM*,1.1µM*,nt,nt
CCNc1nc(N)nc(Oc2ccc(C(=O)OC)cc2)n1,74*,153%,0.26µM*,26*,-13%
CCS(=O)(=O)Nc1ccc(C2=NN(C(=O)c3ccccc3)C(c3cccs3)C2)cc1 (centres undefined),0,?,?,0,6%
Cc1oc2c(C)c3oc(=O)c(CCC(=O)N4C[C@H]5C[C@@H](C4)c4cccc(=O)n4C5)c(C)c3cc2c1C,-6,?,12µM*,-1,-1%
COc1cccc(C(=O)Oc2c(CN3CCOCC3)cc(Cl)c3cccnc23)c1,-6,4.7µM*,nt,28,7%
COc1cccc(COc2cc3ccccc3nc2C)c1,58*,54%,69%,17*,-4%
CC(C)(C)S(=O)(=O)Cc1nc(-c2ccc(Cl)c(Cl)c2)cs1,65*,?,46%,30*,6%
COc1cccc(NC(=O)C2CCN(C(=O)[C@@H]3Cc4ccccc4CN3)CC2)c1,12,?,?,38*,5%
CC(C)Cc1nnc(NC(=O)Cc2ccc([N+](=O)[O-])cc2)s1,-19,48%,-12%,-4,-1%
CCC(C)Nc1nc2c(c(=O)[nH]c(=O)n2C)n1CCOc1ccccc1 (centres undefined),-1,?,?,-8,6%
Cc1cccc(C)c1NC(=O)N1CCC(C(=O)c2ccc(F)cc2)CC1,3,-9%,-7%,1,6%
O=c1oc2ccccc2nc1/C=C(O)/C=C\c1ccccc1,47*,3%,-29%,36*,2%
CCOc1ccc(C(C(=O)NC2CCCCC2)N(C(=O)Cc2cccs2)c2ccc(-n3cnnn3)c(OC)c2)cc1 (centres undefined),-13,10µM*,7.4µM*,-4,1%
COC(=O)c1sccc1NC(=S)N1C(C)CCCC1C (centres undefined),-7,?,40%,9,-1%
COc1ccc(C(C(=O)NCc2ccccc2)N(Cc2ccco2)C(=O)c2snc(C(N)=O)c2N)cc1 (centres undefined),7,?,1%,-2,-6%
Cc1ccc(Cn2ccc(NC(=O)c3cc(-c4ccc(Br)cc4)on3)n2)cc1,-10,71%,?,-1,1%
Cc1ccc(S(=O)(=O)N2CCC(=O)N(C(COCc3cccc(Cl)c3)C(C)C)CC2)cc1 (centres undefined),-19,15µM*,10µM*,-4,7%
CC(C)c1ccc(/C=N/n2c(-c3ccccc3)n[nH]c2=S)cc1,nt,-1%,?,-3,-1%
CCC1CCCCN1CCN1C(=O)C2C(C(=O)Nc3ccc(OC)cc3)C3C=CC2(O3)C1C(=O)NC1CCCCC1 (centres undefined),21,?,8%,-3,5%
O=C(CSc1nccn1Cc1ccco1)Nc1ccccc1,41*,40%,41%,32*,-2%
Cc1ccc(S(=O)(=O)Nc2cc(C(C(=O)OC(C)C)C(=O)C(F)(F)F)c(O)c3ccccc23)c(C)c1 (centres undefined),-10,13µM*,5.2µM*,-2,0%
O=C(Nc1ccc2c(c1)OCCO2)c1ccc(Br)s1,40*,226%,10%,55*,-19%
CC(=O)Cc1nnn(-c2cc(C)on2)n1,14,43%,48%,6,-2%
Cc1ccsc1/C=C(\CC(=O)O)c1nc2ccccc2o1,51*,110%,44%,22*,-5%

# Bioassay records deposited in PubChem by National Center for Advancing Translational Sciences (NCATS).
